Assay [1] is described as follows: A CellTox Green Cytotoxicity Assay to monitor cytotoxicity in HepG2 cells - 0 hour (AID 1224882). Note: nearly all actives have a fitted effect of over 35% in size. Note: potency is the fitted concentration of half-maximal effect. Summed up:
(§1)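 HepG2 cells, 600/well, preincubated 5 h with CellTox Green dye, then exposed to Tox21 compounds in DMSO at 37 C for up to 40 h. Dead-cell DNA fluorescence read at the indicated time point.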

Assay [2] in a line: A CellTox Green Cytotoxicity Assay to monitor cytotoxicity in HepG2 cells - 32 hour (AID 1224883). Note: nearly all actives have a fitted effect of over 50% in size. Note: potency is the fitted concentration of half-maximal effect. Summed up:
as §1

Assay [3] is described as follows: A CellTox Green Cytotoxicity Assay to monitor cytotoxicity in HEK293 cells - 8 hour (AID 1224884). Note: nearly all actives have a fitted effect of over 35% in size. Note: potency is the fitted concentration of half-maximal effect. Summed up:
(§2)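 HEK293 cells, 600/well, were preincubated 5 hours and then exposed to compounds at 37 C for up to 40 hours. A cell-impermeant cyanine dye staining dead-cell DNA was read by fluorescence at 0, 8, 16, 24, 32 and 40 h time points.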

Assay [4] can be described thus: qHTS RealTime-Glo MT Cell Viability Assay in HepG2 cells - 16 hour (AID 1224885). Note: nearly all actives have a fitted effect of over 50% in size. In outline:
(§3)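 qHTS, HepG2, 600 cells/well, RealTime-Glo (NanoLuc + prosubstrate) added with cells; 5 h preincubation; DMSO compound addition; 37 C; luminescence at 0/8/16/24/32/40 h.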

Assay [5] can be described thus: qHTS RealTime-Glo MT Cell Viability Assay in HEK293 cells - 24 hour (AID 1224886). Note: nearly all actives have a fitted effect of over 50% in size. Note: potency is the fitted concentration of half-maximal effect. Summed up: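 Assay medium contained NanoLuc luciferase plus cell-permeant prosubstrate, added with HEK293 cells at 600 cells/well. After 5 h at 37 C/5% CO2 compounds were added; plates stayed at 37 C for 40 h with serial luminescence reads.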
(Quantitative high-throughput screening tests each substance at several concentrations.)

Assay [6] in a line: qHTS RealTime-Glo MT Cell Viability Assay in HEK293 cells - 8 hour (AID 1224887). Note: nearly all actives have a fitted effect of over 50% in size. Note: potency is the fitted concentration of half-maximal effect. In outline:
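600 cells/well were plated with the nonlytic NanoLuc/prosubstrate reagent, pre-incubated 5 h, then given 23 nL of compound in DMSO. Incubation at 37 C for 40 h, with luminescence from viable-cell-reduced substrate read repeatedly from 0 h.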

Assay [7] is described as follows: A CellTox Green Cytotoxicity Assay to monitor cytotoxicity in HEK293 cells - 16 hour (AID 1224888). Note: nearly all actives have a fitted effect of over 35% in size. Note: potency is the fitted concentration of half-maximal effect. Summed up: as §2
Assay [8] can be described thus: A CellTox Green Cytotoxicity Assay to monitor cytotoxicity in HepG2 cells - 8 hour (AID 1224890). Note: nearly all actives have a fitted effect of over 45% in size. Note: potency is the fitted concentration of half-maximal effect. In outline: as §1
A short description of assay [9]: qHTS assay to identify small molecule antagonists of the estrogen receptor alpha (ER-alpha) signaling pathway using the BG1 cell line in the presence of 0.1 nM 17-beta-estradiol - cell viability counter screen (AID 1259241). Note: nearly all actives have a fitted effect of over 40% in size. In outline: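 Viability in VM7Luc4E2 cells after 22 hr compound exposure under 0.1 nM 17beta-estradiol stimulation, by CellTiter-Fluor.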
A short description of assay [10]: qHTS assay to identify small molecule antagonists of the androgen receptor (AR) signaling pathway using the MDA cell line in the presence of 0.5 nM R1881 - cell viability counter screen (AID 1259242). Note: nearly all actives have a fitted effect of over 45% in size. In outline:
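MDA-kb2 cells (MMTV-luciferase, AR/GR responsive) were treated with compounds plus 0.5 nM R1881 (final) for 16 hr at 37C, 0% CO2. Viability was then read in the same wells as live-cell protease fluorescence (CellTiter-Fluor, 30 min).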

Assay [11] concerns the target Androgen receptor (Homo sapiens) (UniProt P10275). Description: qHTS assay to identify small molecule antagonists of the androgen receptor (AR) signaling pathway using the MDA cell line in the presence of 0.5 nM R1881 (AID 1259243). Note: nearly all actives have a fitted effect of over 50% in size. Summed up:
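MDA-kb2 cells (MMTV-luciferase, responsive to AR and GR) at 3,000/well, rested 5 h at 37C, 0% CO2, then given compounds plus 0.5 nM R1881 (final) for 16 hr. Luciferase read with ONE-Glo after 30 min at room temperature.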

Assay [12] concerns the target Estrogen receptor (Homo sapiens) (UniProt P03372). Description: qHTS assay to identify small molecule antagonists of the estrogen receptor alpha (ER-alpha) signaling pathway using the BG1 cell line in the presence of 0.1 nM 17-beta-estradiol (AID 1259244). Note: nearly all actives have a fitted effect of over 50% in size. Note: potency is the fitted concentration of half-maximal effect. In outline:
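VM7Luc4E2 cells (endogenous full-length ER-alpha, 4×ERE-luciferase), kept 5 days in phenol red-free, charcoal-stripped FBS medium; 4,000 cells/well. Compounds added with 0.1 nM (final) 17beta-estradiol, 22 hr at 37C; luminescence read with ONE-Glo after 30 min.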

Assay [13] is described as follows: qHTS assay to identify small molecule HDAC inhibitors (AID 1259364). Note: nearly all actives have a fitted effect of over 45% in size. Note: potency is the fitted concentration of half-maximal effect. In outline: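 Wild-type HCT-116 cells, plated overnight at 37 C, exposed to compounds 2 hr at 37 C; luminogenic HDAC-Glo substrate then added 30 min at room temperature. Luminescence reports relative endogenous class I/II HDAC activity.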
A short description of assay [14]: qHTS assay to identify small molecule HDAC inhibitors - cell viability counter screen (AID 1259365). In outline:
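Cytotoxicity was gauged in wild-type HCT-116 cells after a brief 2hr treatment with DMSO-dissolved compounds at 37C and 5% CO2, using CellTiter-Glo luminescence developed for 30min at room temperature.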

Assay [15] is described as follows: qHTS assay to identify small molecule agonists of the sonic hedgehog signaling (Shh) pathway - cell viability counter screen (AID 1259366). Note: nearly all actives have a fitted effect of over 50% in size. Note: potency is the fitted concentration of half-maximal effect. Summed up: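 Stable Gli1-Luc NIH/3T3 clone, 2,000 cells/well. Compound exposure 24hr at 37C. Read-out: CellTiter-Fluor fluorescence.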
Assay [16] can be described thus: qHTS assay to identify small molecule antagonists of the sonic hedgehog signaling (Shh) pathway - cell viability counter screen (AID 1259367). Note: nearly all actives have a fitted effect of over 55% in size. Note: potency is the fitted concentration of half-maximal effect. Summed up: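 Seed 3T3 Gli1-Luc cells at 2,000 per well; incubate 4 hr; add compound in DMSO, then conditioned medium; incubate at 37C with 5% CO2; add CellTiter-Fluor after 23 hr; read fluorescence 1 hr later.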
A short description of assay [17]: qHTS assay to identify small molecule agonists of the sonic hedgehog signaling (Shh) pathway (AID 1259368; calls by dose curve;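 note: NIH/3T3-derived 3T3Gli1-Luc cells carrying a stable Gli1-driven firefly luciferase reporter; series mostly up to about 92 µM; nearly all actives have a fitted effect of over 15% in size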). In outline: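 NIH/3T3-derived 3T3Gli1-Luc cells with stably integrated Gli1-driven firefly luciferase, 2,000 cells/well, compounds added after 4 hr. Incubated 24 hr at 37C, 5% CO2; luminescence read after 30 min with luciferase reagent at room temperature.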

A short description of assay [18]: qHTS assay to identify small molecule antagonists of the sonic hedgehog signaling (Shh) pathway (AID 1259369; calls by dose curve; note: nearly all actives have a fitted effect of over 45% in size; note: potency is the fitted concentration of half-maximal effect). Summed up:
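NIH/3T3-derived Gli1-Luc reporter cells plated 4 h, dosed with compound, then stimulated with conditioned medium for 24 h at 37 C. Firefly luciferase luminescence read after 30 min with detection reagent at room temperature.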

Assay [19] in a line: qHTS RealTime-Glo MT Cell Viability Assay in HepG2 cells - 0 hour (AID 1224889). Note: nearly all actives have a fitted effect of over 50% in size. Summed up: as §3
Assay [20] can be described thus: qHTS assay to identify small molecule phospholipidosis (PLD) inducers (AID 1259344; active = well fitted curve in the direction sought with a large enough effect; an effect the other way counts as inactive or inconclusive). In outline: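 Quantitative HTS in HepG2: compound plus LipidTOX Red dye for 24 h, paraformaldehyde fixation with Hoechst 33342, widefield high-content imaging; amiodarone as positive and DMSO as negative control.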

For 13 compounds, Potency results are on record in PubChem BioAssay (Tox21).

“And” between values parts separate entries of the source, which are not always exact repeats. Identical values can stand only once. Records with an inconclusive call do not appear. More than one record can exist for a structure, and the calls need not agree. The source made the active and inactive calls. Unless noted, calls come from the whole dose curve; as a rule, active = well fitted curve in the direction sought with a large enough effect in the repeat runs; inconclusive = weak or mixed curves; inactive = no such curve, though single readings can be large; an effect the other way counts as inactive or inconclusive.

Chain of Estrogen receptor (Homo sapiens) (P03372 whole entry, looked up): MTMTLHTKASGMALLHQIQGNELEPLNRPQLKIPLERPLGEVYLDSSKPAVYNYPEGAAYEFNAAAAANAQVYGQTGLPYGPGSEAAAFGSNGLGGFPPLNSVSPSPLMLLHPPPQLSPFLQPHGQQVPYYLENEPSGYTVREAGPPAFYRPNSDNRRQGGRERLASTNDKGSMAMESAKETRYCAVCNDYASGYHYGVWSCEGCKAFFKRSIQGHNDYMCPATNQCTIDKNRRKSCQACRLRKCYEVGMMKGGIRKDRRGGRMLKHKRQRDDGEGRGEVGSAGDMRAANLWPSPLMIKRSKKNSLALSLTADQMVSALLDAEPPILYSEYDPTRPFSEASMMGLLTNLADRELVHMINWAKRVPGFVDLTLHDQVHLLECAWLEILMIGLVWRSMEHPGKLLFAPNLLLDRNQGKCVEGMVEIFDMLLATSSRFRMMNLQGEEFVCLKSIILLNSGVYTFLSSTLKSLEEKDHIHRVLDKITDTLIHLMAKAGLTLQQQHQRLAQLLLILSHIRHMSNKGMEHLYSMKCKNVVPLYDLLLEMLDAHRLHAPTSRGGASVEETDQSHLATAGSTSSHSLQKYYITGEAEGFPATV
Chain of Androgen receptor (Homo sapiens) (P10275 whole entry, looked up): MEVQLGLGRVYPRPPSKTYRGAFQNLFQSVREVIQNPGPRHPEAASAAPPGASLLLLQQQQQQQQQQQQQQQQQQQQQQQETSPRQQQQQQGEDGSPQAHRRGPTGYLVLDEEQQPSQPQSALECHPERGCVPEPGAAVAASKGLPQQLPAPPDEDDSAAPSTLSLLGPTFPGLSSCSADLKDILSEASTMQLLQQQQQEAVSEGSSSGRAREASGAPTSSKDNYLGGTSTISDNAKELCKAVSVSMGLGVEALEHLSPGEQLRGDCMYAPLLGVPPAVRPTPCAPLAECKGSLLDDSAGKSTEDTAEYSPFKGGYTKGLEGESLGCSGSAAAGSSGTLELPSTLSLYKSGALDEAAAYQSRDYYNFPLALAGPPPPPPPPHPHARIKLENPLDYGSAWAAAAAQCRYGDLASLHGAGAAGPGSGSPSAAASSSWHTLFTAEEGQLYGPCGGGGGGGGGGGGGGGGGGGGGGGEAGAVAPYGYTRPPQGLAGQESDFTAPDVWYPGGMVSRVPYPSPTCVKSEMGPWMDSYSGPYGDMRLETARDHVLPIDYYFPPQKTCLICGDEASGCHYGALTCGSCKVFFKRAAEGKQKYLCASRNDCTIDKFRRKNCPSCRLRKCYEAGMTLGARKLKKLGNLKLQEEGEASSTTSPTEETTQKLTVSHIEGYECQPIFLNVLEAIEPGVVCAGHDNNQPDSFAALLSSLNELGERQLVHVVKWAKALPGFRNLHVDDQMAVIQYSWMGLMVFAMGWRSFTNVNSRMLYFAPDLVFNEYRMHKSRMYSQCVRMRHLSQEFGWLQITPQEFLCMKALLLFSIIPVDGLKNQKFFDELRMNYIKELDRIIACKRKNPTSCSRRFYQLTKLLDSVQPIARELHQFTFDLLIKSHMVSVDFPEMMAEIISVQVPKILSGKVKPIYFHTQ

Take `CC(C)CCOCc1ccccc1`: the Potency entry in assay [1], in assay [2], in assay [3], in assay [4], in assay [5] and in [6] was “inactive” throughout. Moreover, the Potency result in assay [7], in assay [8], in assay [9], in assay [10], in [11] and in [12] was “inactive” each time. Also, the Potency result in [13], in assay [14], in assay [15], in assay [16], in assay [17] and in [18] was “inactive” each time.

Take `CC(C)(C)NCC(O)COc1ccccc1OCC1CCCO1` (stereo not drawn): the Potency result in assay [1], in [2], in [3], in assay [4], in assay [5] and in assay [6] was “inactive” throughout. Besides, the Potency entry in assay [7], in [8], in [9], in assay [10], in [12] and in assay [13] was “inactive” in each case. Besides, the Potency entry in [14], in [15], in assay [16] and in assay [17] was “inactive” throughout.

Regarding `c1ccc2c(c1)-c1cccc3c1c-2cc1ccccc13`, the Potency entry in [1], in [2], in assay [3], in assay [4], in [5] and in assay [6] was “inactive” throughout. Further, the Potency result in assay [7], in assay [8], in assay [9], in assay [10], in assay [12] and in [14] was “inactive” in each case. For the same compound, the Potency entry in assay [15], in [16] and in assay [17] was “inactive” each time. Further, the Potency result in assay [18] is “inactive and 545 nM (active)”.

Turning to `O=C1OC2(c3ccc(O)cc3Oc3cc(O)ccc32)c2ccccc21`, the Potency in assay [1] is 1.55 µM (active) and 301 nM (active); in assay [2], 616 nM (active) and 301 nM (active); in assay [3] it was 692 nM (active) and 848 nM (active); in [7] it was 616 nM (active) and 1.2 µM (active); in [8] it was 692 nM (active) and 301 nM (active). For the same compound, the Potency result in [4], in assay [5], in assay [6], in assay [19], in assay [12] and in assay [20] was “inactive” throughout. The Potency result in assay [13], in assay [17] and in [18] was “inactive” each time.

For the compound `O=S(=O)(O)c1ccc2nc(-c3ccccc3)[nH]c2c1`, the Potency result in assay [1], in assay [2], in [3], in assay [4], in assay [5] and in assay [6] was “inactive” throughout. Further, the Potency entry in assay [7], in [8], in [9], in assay [20], in assay [15] and in assay [16] was “inactive” in each case. Further, in assay [18], the Potency result was “inactive”. Further, the Potency in assay [13] was 732 nM (active) and 668 nM (active).

Regarding `C[N+]1([O-])CCOCC1`, the Potency result in [1], in [2], in assay [3], in [4], in [5] and in assay [6] was “inactive” in each case. The Potency result in assay [7], in [8], in assay [9], in assay [10], in assay [15] and in assay [16] was “inactive” in each case. For the same compound, the Potency result in assay [17] and in assay [18] was “inactive” throughout.

As for `CCC(C)(Oc1ccc(C2(c3ccc(OC(C)(CC)C(=O)O)cc3)CCCCC2)cc1)C(=O)O` (stereo not drawn), the Potency result in assay [1], in [2], in assay [3], in assay [4], in [5] and in assay [6] was “inactive” in each case. For the same compound, the Potency entry in assay [7], in assay [8], in [9], in assay [11], in [12] and in assay [20] was “inactive” in each case. In addition, the Potency entry in [13], in [14], in [15], in assay [16] and in [18] was “inactive” in each case.

Take `C=CS(=O)(=O)O`: the Potency result in [1], in assay [2], in assay [3], in [4], in assay [5] and in [6] was “inactive” each time. Further, the Potency result in assay [7], in assay [8], in [9], in assay [10], in assay [12] and in assay [20] was “inactive” throughout. In addition, the Potency result in assay [13], in assay [14], in assay [15], in [16] and in assay [18] was “inactive” in each case.

Turning to `CC(C)CCCCCCc1ccc(O)cc1`, the Potency result in assay [1], in [4], in assay [19], in [20] and in assay [13] was “inactive” throughout. For the same compound, the Potency in [2] was 19.8 µM (active) and 43.6 µM (active); in [3], 39.6 µM (active); in assay [5], 4.44 µM (active); in assay [6], 19.8 µM (active); in assay [7], 39.6 µM (active) and 38.9 µM (active); in assay [8], 25 µM (active) and 43.6 µM (active). The Potency in assay [12] was 5.54 µM (active) and inactive; in assay [15] it was 62.2 µM (active); in assay [16] it was 55.4 µM (active) and inactive; in [18] it was 24.8 µM (active) and inactive.

For the compound `CCOc1ccccc1C(N)=O`, the Potency entry in [1], in assay [2], in assay [3], in assay [4], in [5] and in [6] was “inactive” each time. The Potency result in assay [7], in assay [8], in assay [9], in [11], in assay [12] and in assay [20] was “inactive” each time. Moreover, the Potency entry in [13], in [14], in assay [15], in assay [16], in assay [17] and in [18] was “inactive” throughout.

Regarding `O=C(O)CCc1ccccc1`, the Potency entry in assay [1], in [2], in [3], in [4], in assay [5] and in assay [6] was “inactive” throughout. Further, the Potency result in assay [7], in assay [8], in assay [9], in assay [10], in assay [14] and in [15] was “inactive” throughout. Besides, the Potency entry in [16], in [17] and in assay [18] was “inactive” each time.

For `C=CC(=O)OCCCCCCCC`, the Potency result in assay [1], in assay [2], in assay [3], in [4], in assay [5] and in assay [6] was “inactive” throughout. Moreover, the Potency result in [7], in [8], in [9], in assay [10], in assay [12] and in assay [13] was “inactive” in each case. In addition, the Potency entry in assay [14], in assay [15], in assay [16] and in assay [17] was “inactive” each time.

Consider `NCCO`, for which the Potency result in assay [1], in [2], in [3], in assay [4], in [5] and in [6] was “inactive” throughout. In addition, the Potency entry in assay [7], in assay [8], in assay [9], in assay [10], in assay [12] and in assay [20] was “inactive” in each case. In addition, the Potency entry in assay [13], in [14], in [15] and in assay [17] was “inactive” in each case. Also, the Potency result is “inactive and 43.3 µM (active)” in [16]; “inactive and 15.4 µM (active)” in assay [18].
